{"source": "paper PMC10726135", "about": "“HNF4α isoforms regulate the circadian balance between carbohydrate and lipid metabolism in the liver”", "note": "The full ranking holds about 18,000 sequences; the median of “log2 normalized intensity” is about 0.36, and the highest 2% start at about 7.3. For the sample, the highest values were picked, then their nearest neighbours and some sequences at random.", "data": [{"molecular_target": "T1, HNF4alpha8 (COS-7 nuclear extract) (Homo sapiens, UniProt P41235-5 1-452)", "T1 sequence": "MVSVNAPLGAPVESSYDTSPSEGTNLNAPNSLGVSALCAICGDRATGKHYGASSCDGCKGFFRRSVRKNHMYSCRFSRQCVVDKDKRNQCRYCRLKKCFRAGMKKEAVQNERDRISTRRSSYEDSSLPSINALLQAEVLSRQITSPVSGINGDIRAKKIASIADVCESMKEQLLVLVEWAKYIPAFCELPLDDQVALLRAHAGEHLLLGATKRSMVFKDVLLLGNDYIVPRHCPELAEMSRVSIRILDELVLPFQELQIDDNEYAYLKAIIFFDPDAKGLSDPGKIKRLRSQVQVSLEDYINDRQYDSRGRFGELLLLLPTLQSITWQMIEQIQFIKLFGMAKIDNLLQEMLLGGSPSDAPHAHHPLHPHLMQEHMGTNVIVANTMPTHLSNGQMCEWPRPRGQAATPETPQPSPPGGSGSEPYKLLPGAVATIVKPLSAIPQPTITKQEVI", "assay": "protein-binding microarray; COS-7 nuclear extract on double-stranded Agilent 4x180k PBM; binding buffer, salt, pH and temperature not given in the material; high values mean tight binding", "settings": "chain copies: 2; label: 3' end of strand 1 on the slide; dsDNA, one strand shown", "method_in_brief": "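Binding signal is the background-corrected, normalized gProcessedSignal calculated by Agilent software. It was measured by applying nuclear extracts of COS-7 cells transiently transfected with a human HNF4α isoform expression vector to a custom Agilent SurePrint G3 4x180k array of ~44,000 double-stranded ~60-nt test sequences in quadruplicate, then imaging bound HNF4α on an Agilent G2565CA scanner at 2-µm resolution.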", "units": {"binding signal": "log2 normalized intensity"}, "values": [{"sequence": "ATCCTTCTTGACCAGGCAAGCTTGACCTTTGCCTAGGGAGATTAGAGTATCGGTCGA", "binding signal": 7.77}, {"sequence": "CTTACGGCCCTGTGGTGTTCGCTAAGATGTGCCTAGGGAGATTAGAGTATCGGTCGA", "binding signal": 0.705}, {"sequence": "CACTATCACCAGGATGGGCCATGACCTTTAGCCTAGGGAGATTAGAGTATCGGTCGA", "binding signal": 4.97}, {"sequence": "CTATTCTCTAAACTCTGGGCTCTATTTGGAGCCTAGGGAGATTAGAGTATCGGTCGA", "binding signal": 0.51}, {"sequence": "TCCTCAGGGAATTTCTAGGTTTGATCTTTGGCCTAGGGAGATTAGAGTATCGGTCGA", "binding signal": 3.49}, {"sequence": "CCTTTGACCTTCGGCTTCCCCAGAGAAAGAGCCTAGGGAGATTAGAGTATCGGTCGA", "binding signal": 3.38}, {"sequence": "AAAGGGCAAAGGTCAGCTCATTCCCTAGGGGCCTAGGGAGATTAGAGTATCGGTCGA", "binding signal": 6.71}, {"sequence": "AAAGGGACTCATCTCCAAACGAGACTTTGGGCCTAGGGAGATTAGAGTATCGGTCGA", "binding signal": 2.23}, {"sequence": "CTTGGCTGTGCTGCCCTTTGCCCTTTGGGAGCCTAGGGAGATTAGAGTATCGGTCGA", "binding signal": 7.91}, {"sequence": "TTTGCTCACTGTAACCTTTGCCCCCCAAGTGCCTAGGGAGATTAGAGTATCGGTCGA", "binding signal": 9.22}, {"sequence": "CTGCTTTTATGACCTTTGACTGCAGAAGATGCCTAGGGAGATTAGAGTATCGGTCGA", "binding signal": 6.33}, {"sequence": "CATGACCTTTGGACTGTGACCCCACCTCTCGCCTAGGGAGATTAGAGTATCGGTCGA", "binding signal": 7.69}, {"sequence": "CTTAGAATCGAATTGTGAAACTCAGAATCAGCCTAGGGAGATTAGAGTATCGGTCGA", "binding signal": -0.796}, {"sequence": "TCTGTCTGAGACCACTTAAGCCTGGAATTCGCCTAGGGAGATTAGAGTATCGGTCGA", "binding signal": -0.0786}, {"sequence": "TGATTACCCTTATCTTATCTCCTGCTAAATGCCTAGGGAGATTAGAGTATCGGTCGA", "binding signal": -0.759}, {"sequence": "CTTGGCTGTGTCCCTTGACCAAAGGTCACTGCCTAGGGAGATTAGAGTATCGGTCGA", "binding signal": 7.67}, {"sequence": "CTTTGAGATTTGCATTCATGATCTTAGATAGCCTAGGGAGATTAGAGTATCGGTCGA", "binding signal": 0.242}, {"sequence": "ACTCAGGCATTCTGACCTTTGTCTCCAGGCGCCTAGGGAGATTAGAGTATCGGTCGA", "binding signal": 6.52}, {"sequence": "ACTACATTTCCAAGACCTCTTTGCGGATAGGCCTAGGGAGATTAGAGTATCGGTCGA", "binding signal": -0.337}, {"sequence": "AATTTGAACCAAGATCTGTGAAAGAAAAGTGCCTAGGGAGATTAGAGTATCGGTCGA", "binding signal": -0.147}, {"sequence": "CTGACCTCAAGTGACCTTTGACCTCTGGCCGCCTAGGGAGATTAGAGTATCGGTCGA", "binding signal": 11.2}, {"sequence": "TTGCCAGTTCCCATTTGCGCTGGTTTTATGGCCTAGGGAGATTAGAGTATCGGTCGA", "binding signal": 1.65}, {"sequence": "GACTTTGGTTGGATTTCTTGGCTTCTCTTGGCCTAGGGAGATTAGAGTATCGGTCGA", "binding signal": 0.989}, {"sequence": "TTGGACTTTGGTCATCCTTTACTTTCCCAAGCCTAGGGAGATTAGAGTATCGGTCGA", "binding signal": 6.14}, {"sequence": "CATTCTACCCCTGTGGTTGACCTTTAGTCTGCCTAGGGAGATTAGAGTATCGGTCGA", "binding signal": 8.33}, {"sequence": "TGGACTGTTCAAGACCAAAGGTCATGGCAAGCCTAGGGAGATTAGAGTATCGGTCGA", "binding signal": 5.58}, {"sequence": "CTCATGTGGTCCTAAGACTGACCTTTGATCGCCTAGGGAGATTAGAGTATCGGTCGA", "binding signal": 10.6}, {"sequence": "CACCTCTGCTTATCTCAACTGATTTACCTCGCCTAGGGAGATTAGAGTATCGGTCGA", "binding signal": 0.918}, {"sequence": "GGGGCAGAGTGAGCAGCACTTTTGGAGTTTGCCTAGGGAGATTAGAGTATCGGTCGA", "binding signal": 2.17}, {"sequence": "GGTGAAATAGCTGAACTATTTAAGGCCTTTGCCTAGGGAGATTAGAGTATCGGTCGA", "binding signal": 0.507}, {"sequence": "TATCTGGTTCAAAGGTCATTTCTGCTTGCAGCCTAGGGAGATTAGAGTATCGGTCGA", "binding signal": 6.43}, {"sequence": "AAACCTCCCCCAAACCAAAGAGAAATGGTGGCCTAGGGAGATTAGAGTATCGGTCGA", "binding signal": 3.41}, {"sequence": "ATGTGTTTGCATGACTCATAAAGAACAGTTGCCTAGGGAGATTAGAGTATCGGTCGA", "binding signal": 0.739}, {"sequence": "ACACAAACTATGACCTTTGAAACTTACATTGCCTAGGGAGATTAGAGTATCGGTCGA", "binding signal": 6.68}, {"sequence": "TTCCCTGAGTTTCCATTAACTGAACCTAGAGCCTAGGGAGATTAGAGTATCGGTCGA", "binding signal": 1.69}, {"sequence": "AGCCTACCCACCCACACCTCCCCTTTGTTTGCCTAGGGAGATTAGAGTATCGGTCGA", "binding signal": 3.22}, {"sequence": "ACAGCAGTGGACTTTGACCTTGGCACTGAAGCCTAGGGAGATTAGAGTATCGGTCGA", "binding signal": 9.68}, {"sequence": "AACTATGCAGTGTCCATGGTGACCATGTGAGCCTAGGGAGATTAGAGTATCGGTCGA", "binding signal": 1.71}, {"sequence": "CCACAACCTACCCTTTGCCCTGGACATATTGCCTAGGGAGATTAGAGTATCGGTCGA", "binding signal": 3.27}, {"sequence": "GTCTGTTGACCTTTGGCCAAGGGCAGTGTTGCCTAGGGAGATTAGAGTATCGGTCGA", "binding signal": 7.73}, {"sequence": "GTGTTTGTCCTTTGTTGCAATGCTGGAACAGCCTAGGGAGATTAGAGTATCGGTCGA", "binding signal": 1.28}, {"sequence": "GTTGACCTTTAGTCTCTAGCCCCGCCCAGAGCCTAGGGAGATTAGAGTATCGGTCGA", "binding signal": 5.33}, {"sequence": "TCTTTTCTAAGACATAACACAGGTGACCTTGCCTAGGGAGATTAGAGTATCGGTCGA", "binding signal": 4.48}, {"sequence": "TAACGGTGAGGGAGGAGACTTTGACCTCTGGCCTAGGGAGATTAGAGTATCGGTCGA", "binding signal": 7.45}, {"sequence": "TGGGCTCCTGCCTTGGAGAAGTGAACTTTGGCCTAGGGAGATTAGAGTATCGGTCGA", "binding signal": 5.62}, {"sequence": "CGCATCTGAAGATAAGAGAAGTTGCTCTTTGCCTAGGGAGATTAGAGTATCGGTCGA", "binding signal": 2.63}, {"sequence": "CTTTGACCCTGTTTTGTAAACTCCCTTTGAGCCTAGGGAGATTAGAGTATCGGTCGA", "binding signal": 2.04}, {"sequence": "GGAGCAGAGCGATCAAAGGTCACAGAGACCGCCTAGGGAGATTAGAGTATCGGTCGA", "binding signal": 6.2}, {"sequence": "CCCCTTCTGTTTCCAGAAATCTGACCTCTGGCCTAGGGAGATTAGAGTATCGGTCGA", "binding signal": 5.06}, {"sequence": "TGATAAGATTTATCTCTCCAAGGTACTGTGGCCTAGGGAGATTAGAGTATCGGTCGA", "binding signal": 0.189}, {"sequence": "TGGGAGCAAAGGTCAAGAGTTTTAAAGTATGCCTAGGGAGATTAGAGTATCGGTCGA", "binding signal": 5.47}, {"sequence": "CAGAAGTCATGTCTCATTGCCCCTTGAGCTGCCTAGGGAGATTAGAGTATCGGTCGA", "binding signal": 3.87}, {"sequence": "GACACTTCCAGCCAAACCAGGTCATGCATTGCCTAGGGAGATTAGAGTATCGGTCGA", "binding signal": 0.387}, {"sequence": "CATCTGGGCAAGGTGTCAACCTTCATTCTCGCCTAGGGAGATTAGAGTATCGGTCGA", "binding signal": 0.575}]}]}
